We go through 40 compounds from PubChem BioAssay (NCATS).

Results filed as inconclusive are left out. Where a call stands in place of a potency, no number is given. Activity calls are given as the source filed them. Calls come from the whole dose curve; as a rule, active = well fitted cell-killing curve with a large enough effect; inconclusive = small, poorly fitted or top-dose-only effect; inactive = flat fitted curve, though single readings scatter.
Potency is the fitted concentration of half-maximal effect.

The nature of one assay: Quantitative highthroughput screen to assess conditional lethalithy of NOMO1 cells grown in RPMI1640 with untreated serum (RPMI+s) (AID 1963876). Note: nearly all actives have a fitted effect of over 35% in size. As to conditions: NOMO1 AML cells in RPMI+serum, CellTiter-Glo viability, 48 h; series mostly up to 45.8 µM. In short, it runs like this: (§1)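 Each medium arm—HPLM with 10% dialyzed FBS, or RPMI1640 with 5 mM glucose and 10% untreated or dialyzed FBS—was screened against an 11-point, 3-fold compound titration for 48 h at 37 °C, with CellTiter-Glo luminescence as endpoint.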
(ATP-based viability assays read luminescence as a measure of living cells.)
For the compound `CC(=O)OCC(CCn1cnc2cnc(N)nc21)COC(C)=O`, the Potency entry is “inactive”.
As to `CNC(=O)c1ccc2cc(C3(O)CCn4cncc43)ccc2c1` (stereo not given), the Potency entry is “inactive”.
Turning to `COc1ncc(-c2ccc3c(Nc4cc(Oc5cc(F)cc(F)c5)cc(C(=O)O)c4)c(S(=O)(=O)NC4CC4)cnc3c2)c(OC)n1`, the Potency entry was “inactive”.
For the compound `Cc1cc(C(C)Nc2ccccc2)c2nc(N3CCOCC3)cc(=O)n2c1` (stereo not given), the Potency entry is “inactive”.
On the same count and under the same terms, for `O=C1CCC[C@@H]2[C@H]3CCC[N+]4([O-])CCC[C@@H](CN12)[C@@H]34` (stereo not given in full) the value was 8.33 µM (active); for `CN(CCOc1ccc(NS(C)(=O)=O)cc1)CCc1ccc(NS(C)(=O)=O)cc1`, “inactive”.
Still for that read-out and setting: for `CC[C@@H]([C@H](C)O)n1ncn(-c2ccc(N3CCN(c4ccc(OCC5CO[C@@](Cn6cncn6)(c6ccc(F)cc6F)C5)cc4)CC3)cc2)c1=O` (stereo not given in full) the value was “inactive”; for `O=C(c1ccc(F)cc1)C1CCN(CCn2c(=O)[nH]c3ccccc3c2=O)CC1`, “inactive”; for `CC(O)C1C(=O)N2C(C(=O)O)=C(SC3CNC(C(=O)N(C)C)C3)C(C)C12` (stereo not given), “inactive”.
On the same count and under the same terms, for `COc1ccc(F)c(F)c1C(=O)c1cnc(NC2CCN(S(C)(=O)=O)CC2)nc1N` the value was 4.69 µM (active); for `COc1ccc2c(Oc3ccc(NC(=O)c4c(C)n(CC(C)(C)O)n(-c5ccccc5)c4=O)cc3F)ccnc2c1`, “inactive”.
Turning to `CC1CNc2c(cccc2S(=O)(=O)N[C@@H](CCCN=C(N)N)C(=O)N2CC[C@@H](C)C[C@@H]2C(=O)O)C1` (stereo not given in full), the Potency entry was “inactive”.
Turning to `Cc1cnc(Nc2ccc(OCCN3CCCC3)cc2)nc1Nc1cccc(S(=O)(=O)NC(C)(C)C)c1`, the Potency entry was “inactive”.
Still for that read-out and setting: for `CCCCN(CCCC)CCC(O)c1cc2c(Cl)cc(Cl)cc2c2cc(C(F)(F)F)ccc12` (stereo not given) the value was “inactive”; for `CCn1c(-c2nonc2N)nc2cncc(CNC3CCNCC3)c21`, 9.35 µM (active); for `NCCS(=O)(=O)O`, “inactive”.
Still for that read-out and setting: for `C[C@@H](NCCCc1cccc(C(F)(F)F)c1)c1cccc2ccccc12` the value was “inactive”; for `COc1ccc2[nH]cc(CCNC(C)=O)c2c1`, “inactive”; for `CCCOc1ccc(C(=O)OCCN(CC)CC)cc1N`, “inactive”.
On the same count and under the same terms, for `NCCc1cnc[nH]1` the value was “inactive”; for `CC1CCN(c2cc(N3CCN(C)CC3)ccc2NC(=O)c2cc(C#N)c[nH]2)CC1`, “inactive”.
As to `COc1ccc([C@@H]2CNC(=O)C2)cc1OC1CCCC1`, the Potency result is “inactive”.
Same read-out and setting: for `CN1CC[C@@H](c2c(O)cc(O)c3c(=O)cc(-c4ccccc4Cl)oc23)[C@@H](O)C1` the value was 0.469 µM (active); for `Nc1ncnc2c1ncn2[C@@H]1O[C@H](CO)[C@@H](O)[C@@H]1O`, 9.35 µM (active); for `Cc1c(-c2ccnn2C)cc(C(=O)NCc2ccc(S(C)(=O)=O)cn2)c(=O)n1-c1cccc(C(F)(F)F)c1`, “inactive”.
Consider `COC(=O)Nc1cc(Nc2cc(NC3CC3)c3ncc(C#N)n3n2)c(Cl)c(N2CCN(C)CC2)c1`, for which the Potency was 9.33 µM (active).
Still for that read-out and setting: for `Cc1cc(Nc2ncnc3ccc(-c4ccc(CNCCS(C)(=O)=O)o4)cc23)ccc1Oc1ccn2ncnc2c1` the value was 0.935 µM (active); for `O[C@@H](COc1cccc2ncccc12)CN1CCN(C2c3ccccc3[C@@H]3[C@H](c4ccccc42)C3(F)F)CC1` (stereo not given in full), “inactive”; for `CC1=CC(=O)c2ccccc2C1=O`, “inactive”.
The same measure, in the same setting: for `CN(C)c1nc(N(C)C)nc(N(C)C)n1` the value was “inactive”.
For the compound `CNCc1ccc(-c2[nH]c3cc(F)cc4c3c2CCNC4=O)cc1`, the Potency result is “inactive”.
Turning to `CC(NCCc1ccc(O)cc1)C(O)c1ccc(O)cc1` (stereo not given), the Potency entry was “inactive”.
Consider `CN1CCN(Cc2ccc(NC(=O)Nc3ccc(Oc4cc(NC(=O)C5CC5)ncn4)cc3)cc2C(F)(F)F)CC1`, for which the Potency is 0.418 µM (active).
The same measure, in the same setting: for `CC(C)C[C@H](NC(=O)[C@@H](NC(=O)c1cccc(-c2ccccc2)n1)[C@@H](C)O)B(O)O` the value was 0.0743 µM (active).
Same read-out and setting: for `Cc1nc(N)ncc1-c1nc(N2CCOCC2)c2sc(C(C)(C)O)cc2n1` the value was 0.209 µM (active); for `Cn1cnc2c(F)c(Nc3ccc(Br)cc3Cl)c(C(=O)NOCCO)cc21`, 0.59 µM (active).
Same read-out and setting: for `COC(=O)N1CC2(CC2)C[C@H](C(=O)NO)[C@H]1C(=O)N1CCN(c2ccccc2)CC1` the value was 0.524 µM (active).
Take `CN1CCC(COc2cnc(-c3cccc(Cn4nc(-c5cccc(C#N)c5)ccc4=O)c3)nc2)CC1`: the Potency result is “inactive”.
Still for that read-out and setting: for `Oc1ccc(-c2nc(-c3ccc(F)cc3)c(-c3ccncc3)[nH]2)cc1` the value was 10.5 µM (active); for `CCN(CC)CCNC(=O)c1ccc2nc(-c3ccccc3)c(-c3ccc(CN4CCC(n5c(=O)[nH]c6ccccc65)CC4)cc3)nc2c1`, 8.33 µM (active).

The nature of another assay: Quantitative highthroughput screen to assess conditional lethalithy of NOMO1 cells grown in RPMI1640 with dialyzed fetal bovine serum (RPMI+ds) (AID 1963877). Note: nearly all actives have a fitted effect of over 30% in size. As to conditions: NOMO1 in RPMI+dialyzed FBS viability, ATP luminescence, 48 h; series mostly up to 45.8 µM. In short, it runs like this:
as §1
On to `CC(=O)OCC(CCn1cnc2cnc(N)nc21)COC(C)=O`, for which the Potency entry is “inactive”.
Still for that read-out and setting: for `CNC(=O)c1ccc2cc(C3(O)CCn4cncc43)ccc2c1` (stereo not given) the value was “inactive”.
Still for that read-out and setting: for `COc1ncc(-c2ccc3c(Nc4cc(Oc5cc(F)cc(F)c5)cc(C(=O)O)c4)c(S(=O)(=O)NC4CC4)cnc3c2)c(OC)n1` the value was “inactive”.
In the case of `Cc1cc(C(C)Nc2ccccc2)c2nc(N3CCOCC3)cc(=O)n2c1` (stereo not given), the Potency entry was “inactive”.
Consider `O=C1CCC[C@@H]2[C@H]3CCC[N+]4([O-])CCC[C@@H](CN12)[C@@H]34` (stereo not given in full), for which the Potency was 7.43 µM (active).
Turning to `CN(CCOc1ccc(NS(C)(=O)=O)cc1)CCc1ccc(NS(C)(=O)=O)cc1`, the Potency result was “inactive”.
Take `CC[C@@H]([C@H](C)O)n1ncn(-c2ccc(N3CCN(c4ccc(OCC5CO[C@@](Cn6cncn6)(c6ccc(F)cc6F)C5)cc4)CC3)cc2)c1=O` (stereo not given in full): the Potency result is “inactive”.
Still for that read-out and setting: for `O=C(c1ccc(F)cc1)C1CCN(CCn2c(=O)[nH]c3ccccc3c2=O)CC1` the value was “inactive”.
In the case of `CC(O)C1C(=O)N2C(C(=O)O)=C(SC3CNC(C(=O)N(C)C)C3)C(C)C12` (stereo not given), the Potency entry was “inactive”.
Still for that read-out and setting: for `COc1ccc(F)c(F)c1C(=O)c1cnc(NC2CCN(S(C)(=O)=O)CC2)nc1N` the value was 6.62 µM (active); for `COc1ccc2c(Oc3ccc(NC(=O)c4c(C)n(CC(C)(C)O)n(-c5ccccc5)c4=O)cc3F)ccnc2c1`, 18.7 µM (active).
Take `CC1CNc2c(cccc2S(=O)(=O)N[C@@H](CCCN=C(N)N)C(=O)N2CC[C@@H](C)C[C@@H]2C(=O)O)C1` (stereo not given in full): the Potency entry is “inactive”.
With `Cc1cnc(Nc2ccc(OCCN3CCCC3)cc2)nc1Nc1cccc(S(=O)(=O)NC(C)(C)C)c1`, the Potency result is “inactive”.
On to `CCCCN(CCCC)CCC(O)c1cc2c(Cl)cc(Cl)cc2c2cc(C(F)(F)F)ccc12` (stereo not given), for which the Potency entry was “inactive”.
In the case of `CCn1c(-c2nonc2N)nc2cncc(CNC3CCNCC3)c21`, the Potency is 18.7 µM (active).
Regarding `NCCS(=O)(=O)O`, the Potency entry is “inactive”.
The same measure, in the same setting: for `C[C@@H](NCCCc1cccc(C(F)(F)F)c1)c1cccc2ccccc12` the value was “inactive”.
In the case of `COc1ccc2[nH]cc(CCNC(C)=O)c2c1`, the Potency result was “inactive”.
Still for that read-out and setting: for `CCCOc1ccc(C(=O)OCCN(CC)CC)cc1N` the value was “inactive”.
Still for that read-out and setting: for `NCCc1cnc[nH]1` the value was “inactive”; for `CC1CCN(c2cc(N3CCN(C)CC3)ccc2NC(=O)c2cc(C#N)c[nH]2)CC1`, “inactive”.
Consider `COc1ccc([C@@H]2CNC(=O)C2)cc1OC1CCCC1`, for which the Potency entry is “inactive”.
With `CN1CC[C@@H](c2c(O)cc(O)c3c(=O)cc(-c4ccccc4Cl)oc23)[C@@H](O)C1`, the Potency is 0.418 µM (active).
On the same count and under the same terms, for `Nc1ncnc2c1ncn2[C@@H]1O[C@H](CO)[C@@H](O)[C@@H]1O` the value was 8.33 µM (active); for `Cc1c(-c2ccnn2C)cc(C(=O)NCc2ccc(S(C)(=O)=O)cn2)c(=O)n1-c1cccc(C(F)(F)F)c1`, “inactive”; for `COC(=O)Nc1cc(Nc2cc(NC3CC3)c3ncc(C#N)n3n2)c(Cl)c(N2CCN(C)CC2)c1`, 7.41 µM (active).
The same measure, in the same setting: for `Cc1cc(Nc2ncnc3ccc(-c4ccc(CNCCS(C)(=O)=O)o4)cc23)ccc1Oc1ccn2ncnc2c1` the value was 1.18 µM (active).
With `O[C@@H](COc1cccc2ncccc12)CN1CCN(C2c3ccccc3[C@@H]3[C@H](c4ccccc42)C3(F)F)CC1` (stereo not given in full), the Potency result is “inactive”.
Same read-out and setting: for `CC1=CC(=O)c2ccccc2C1=O` the value was “inactive”; for `CN(C)c1nc(N(C)C)nc(N(C)C)n1`, “inactive”.
The same measure, in the same setting: for `CNCc1ccc(-c2[nH]c3cc(F)cc4c3c2CCNC4=O)cc1` the value was “inactive”.
`CC(NCCc1ccc(O)cc1)C(O)c1ccc(O)cc1` (stereo not given): the Potency result was “inactive”.
Same read-out and setting: for `CN1CCN(Cc2ccc(NC(=O)Nc3ccc(Oc4cc(NC(=O)C5CC5)ncn4)cc3)cc2C(F)(F)F)CC1` the value was 0.418 µM (active); for `CC(C)C[C@H](NC(=O)[C@@H](NC(=O)c1cccc(-c2ccccc2)n1)[C@@H](C)O)B(O)O`, 0.105 µM (active).
On to `Cc1nc(N)ncc1-c1nc(N2CCOCC2)c2sc(C(C)(C)O)cc2n1`, for which the Potency is 0.332 µM (active).
Still for that read-out and setting: for `Cn1cnc2c(F)c(Nc3ccc(Br)cc3Cl)c(C(=O)NOCCO)cc21` the value was 0.296 µM (active).
As for `COC(=O)N1CC2(CC2)C[C@H](C(=O)NO)[C@H]1C(=O)N1CCN(c2ccccc2)CC1`, the Potency was 3.31 µM (active).
On the same count and under the same terms, for `CN1CCC(COc2cnc(-c3cccc(Cn4nc(-c5cccc(C#N)c5)ccc4=O)c3)nc2)CC1` the value was “inactive”.
With `Oc1ccc(-c2nc(-c3ccc(F)cc3)c(-c3ccncc3)[nH]2)cc1`, the Potency is 13.2 µM (active).
Same read-out and setting: for `CCN(CC)CCNC(=O)c1ccc2nc(-c3ccccc3)c(-c3ccc(CN4CCC(n5c(=O)[nH]c6ccccc65)CC4)cc3)nc2c1` the value was 11.8 µM (active).
